# PMC7862700, “An all-to-all approach to the identification of sequence-specific readers for epigenetic DNA modifications on cytosine”
# Experiments:
# Experiment in all cases: DAPPL (digital affinity profiling via proximity ligation, sequencing); 10 mM Tris-HCl pH 7.5, 50 mM NaCl, 1 mM DTT, 4% glycerol, room temperature, 30 min; GST-TFs on glutathione beads, 16-mer random dsDNA library, 0.1% formaldehyde crosslink after washing; high values mean tight binding
# FEV = target: T1, FEV (Homo sapiens, UniProt Q99581 1-238); details: protein: recombinant; tags: N-terminal GST; dsDNA, one strand shown
# T1 sequence: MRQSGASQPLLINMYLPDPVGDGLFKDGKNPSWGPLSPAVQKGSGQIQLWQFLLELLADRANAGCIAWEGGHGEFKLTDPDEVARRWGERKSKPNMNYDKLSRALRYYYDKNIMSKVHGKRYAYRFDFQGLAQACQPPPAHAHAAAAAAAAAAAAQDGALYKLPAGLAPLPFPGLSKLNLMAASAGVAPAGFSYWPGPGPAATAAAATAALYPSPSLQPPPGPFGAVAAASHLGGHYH
# In short: (§1)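 Pools were built from human transcription factors expressed in yeast as GST fusions, captured on glutathione beads and DNA-barcoded, along with a tag-only sample. Incubation with 200 nmole of a 16-mer random double-stranded DNA library lasted 30 min at room temperature in Tris/NaCl/DTT/glycerol buffer, and was followed by washing, 0.1% formaldehyde crosslinking, proximity ligation, PCR amplification and Illumina NextSeq500 sequencing. Binding signal is the quotient of each hexamer's read frequency for a factor and its frequency for the tag-only sample.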
# ETV5 = ETV5 (Homo sapiens, UniProt P41161 1-510); details: protein: recombinant; tags: N-terminal GST; dsDNA, one strand shown
# In short: as §1
# HSF1 = HSF1 (Homo sapiens, UniProt Q00613 1-529); details: protein: recombinant; tags: N-terminal GST; chain copies: 3; dsDNA, one strand shown
# In short: as §1
# SPIC = target: T2, SPIC (Homo sapiens, UniProt Q8N5J4 1-248); details: protein: recombinant; tags: N-terminal GST; dsDNA, one strand shown
# T2 sequence: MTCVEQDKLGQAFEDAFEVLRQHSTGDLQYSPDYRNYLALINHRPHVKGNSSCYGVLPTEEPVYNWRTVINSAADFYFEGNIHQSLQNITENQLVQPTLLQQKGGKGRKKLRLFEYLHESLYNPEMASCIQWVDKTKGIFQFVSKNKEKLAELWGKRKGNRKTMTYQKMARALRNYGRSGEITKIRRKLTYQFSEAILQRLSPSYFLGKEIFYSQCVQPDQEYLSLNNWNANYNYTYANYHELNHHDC
# In short: as §1
# ELF4 = ELF4 (Homo sapiens, UniProt Q99607 1-663); details: protein: recombinant; tags: N-terminal GST; dsDNA, one strand shown
# In short: as §1
# ELK4 = target: T3, ELK4 (Homo sapiens, UniProt P28324-2 1-405); details: protein: recombinant; tags: N-terminal GST; dsDNA, one strand shown
# T3 sequence: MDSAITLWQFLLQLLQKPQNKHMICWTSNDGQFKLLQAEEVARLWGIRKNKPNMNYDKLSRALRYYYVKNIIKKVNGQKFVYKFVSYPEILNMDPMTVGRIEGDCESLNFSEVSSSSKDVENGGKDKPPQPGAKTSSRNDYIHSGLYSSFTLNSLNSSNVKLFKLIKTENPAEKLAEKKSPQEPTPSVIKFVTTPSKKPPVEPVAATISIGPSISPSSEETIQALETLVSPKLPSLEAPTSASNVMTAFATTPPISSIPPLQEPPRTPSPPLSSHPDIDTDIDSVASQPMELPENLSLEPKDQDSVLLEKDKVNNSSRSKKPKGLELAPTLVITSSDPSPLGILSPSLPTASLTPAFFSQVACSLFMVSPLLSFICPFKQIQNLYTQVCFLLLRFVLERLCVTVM
# In short: as §1
# ETV2 = target: T4, ETV2 (Homo sapiens, UniProt O00321 1-342); details: protein: recombinant; tags: N-terminal GST; dsDNA, one strand shown
# T4 sequence: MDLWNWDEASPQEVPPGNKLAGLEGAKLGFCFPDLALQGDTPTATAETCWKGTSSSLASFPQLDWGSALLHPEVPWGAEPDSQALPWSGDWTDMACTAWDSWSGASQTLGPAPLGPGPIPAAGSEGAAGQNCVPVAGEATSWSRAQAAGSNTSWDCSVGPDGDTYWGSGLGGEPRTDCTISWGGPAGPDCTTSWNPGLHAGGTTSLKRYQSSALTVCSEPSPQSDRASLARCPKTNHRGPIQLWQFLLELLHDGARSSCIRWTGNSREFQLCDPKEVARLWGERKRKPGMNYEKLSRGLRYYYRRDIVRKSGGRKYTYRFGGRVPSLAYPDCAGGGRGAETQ
# In short: as §1
# ELF3 = target: T5, ELF3 (Homo sapiens, UniProt P78545 1-371); details: protein: recombinant; tags: N-terminal GST; dsDNA, one strand shown
# T5 sequence: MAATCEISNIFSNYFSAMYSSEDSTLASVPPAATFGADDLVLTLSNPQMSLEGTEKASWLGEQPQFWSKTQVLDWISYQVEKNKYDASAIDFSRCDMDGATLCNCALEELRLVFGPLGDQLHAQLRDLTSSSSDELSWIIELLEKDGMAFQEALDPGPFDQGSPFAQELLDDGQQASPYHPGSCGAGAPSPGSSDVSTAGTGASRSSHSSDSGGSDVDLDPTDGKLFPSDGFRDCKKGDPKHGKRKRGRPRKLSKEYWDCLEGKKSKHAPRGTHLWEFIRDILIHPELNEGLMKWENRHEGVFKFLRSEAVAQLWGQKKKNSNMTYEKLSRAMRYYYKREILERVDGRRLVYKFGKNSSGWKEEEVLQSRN
# In short: as §1
# CRX = CRX (Homo sapiens, UniProt O43186 1-299); details: protein: recombinant; tags: N-terminal GST; dsDNA, one strand shown
# In short: as §1
# ETV1 = ETV1 (Homo sapiens, UniProt P50549 1-477); details: protein: recombinant; tags: N-terminal GST; dsDNA, one strand shown
# In short: as §1
# ERF = target: T6, ERF (Homo sapiens, UniProt P50548 1-548); details: protein: recombinant; tags: N-terminal GST; dsDNA, one strand shown
# T6 sequence: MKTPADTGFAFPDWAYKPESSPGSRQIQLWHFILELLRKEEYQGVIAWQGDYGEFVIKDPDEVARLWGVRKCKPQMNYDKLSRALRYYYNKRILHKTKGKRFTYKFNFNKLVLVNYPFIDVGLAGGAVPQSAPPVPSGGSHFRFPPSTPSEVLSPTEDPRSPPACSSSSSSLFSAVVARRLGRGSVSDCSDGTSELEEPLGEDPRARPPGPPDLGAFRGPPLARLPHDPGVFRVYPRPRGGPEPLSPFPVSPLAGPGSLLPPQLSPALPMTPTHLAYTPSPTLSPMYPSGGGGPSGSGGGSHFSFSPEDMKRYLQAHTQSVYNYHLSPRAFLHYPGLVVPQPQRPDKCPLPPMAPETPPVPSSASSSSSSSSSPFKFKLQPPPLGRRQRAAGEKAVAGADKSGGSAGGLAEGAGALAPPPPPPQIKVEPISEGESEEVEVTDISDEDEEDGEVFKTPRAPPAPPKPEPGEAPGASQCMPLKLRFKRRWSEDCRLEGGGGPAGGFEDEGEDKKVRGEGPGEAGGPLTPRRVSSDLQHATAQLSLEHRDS
# In short: as §1
# ETV3L = target: T7, ETV3L (Homo sapiens, UniProt Q6ZN32 1-361); details: protein: recombinant; tags: N-terminal GST; dsDNA, one strand shown
# T7 sequence: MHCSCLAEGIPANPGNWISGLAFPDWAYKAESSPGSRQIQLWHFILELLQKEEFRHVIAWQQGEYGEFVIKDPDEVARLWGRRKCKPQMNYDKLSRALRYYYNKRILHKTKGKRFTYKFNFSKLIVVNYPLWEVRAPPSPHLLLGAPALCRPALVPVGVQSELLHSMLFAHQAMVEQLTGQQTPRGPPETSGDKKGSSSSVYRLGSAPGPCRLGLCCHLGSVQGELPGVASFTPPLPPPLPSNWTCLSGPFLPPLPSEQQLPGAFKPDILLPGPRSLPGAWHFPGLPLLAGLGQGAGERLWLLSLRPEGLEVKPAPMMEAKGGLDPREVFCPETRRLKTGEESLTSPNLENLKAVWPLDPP
# In short: as §1
# ETS2 = target: T8, ETS2 (Homo sapiens, UniProt P15036 1-469); details: protein: recombinant; tags: N-terminal GST; dsDNA, one strand shown
# T8 sequence: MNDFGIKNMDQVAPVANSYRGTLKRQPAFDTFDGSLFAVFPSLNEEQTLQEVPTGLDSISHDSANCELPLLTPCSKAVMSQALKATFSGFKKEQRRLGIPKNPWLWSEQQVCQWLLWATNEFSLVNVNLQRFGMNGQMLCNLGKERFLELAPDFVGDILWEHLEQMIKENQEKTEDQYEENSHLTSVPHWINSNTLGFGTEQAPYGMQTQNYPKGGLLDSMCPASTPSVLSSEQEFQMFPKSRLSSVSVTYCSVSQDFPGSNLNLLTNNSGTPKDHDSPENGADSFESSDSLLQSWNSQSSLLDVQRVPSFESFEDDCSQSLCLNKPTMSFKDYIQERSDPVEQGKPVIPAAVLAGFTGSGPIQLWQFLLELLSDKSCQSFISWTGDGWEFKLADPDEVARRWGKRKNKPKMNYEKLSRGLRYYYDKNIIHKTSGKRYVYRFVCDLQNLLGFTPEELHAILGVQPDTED
# In short: as §1
# SPDEF = target: T9, SPDEF (Homo sapiens, UniProt O95238 1-335); details: protein: recombinant; tags: N-terminal GST; dsDNA, one strand shown
# T9 sequence: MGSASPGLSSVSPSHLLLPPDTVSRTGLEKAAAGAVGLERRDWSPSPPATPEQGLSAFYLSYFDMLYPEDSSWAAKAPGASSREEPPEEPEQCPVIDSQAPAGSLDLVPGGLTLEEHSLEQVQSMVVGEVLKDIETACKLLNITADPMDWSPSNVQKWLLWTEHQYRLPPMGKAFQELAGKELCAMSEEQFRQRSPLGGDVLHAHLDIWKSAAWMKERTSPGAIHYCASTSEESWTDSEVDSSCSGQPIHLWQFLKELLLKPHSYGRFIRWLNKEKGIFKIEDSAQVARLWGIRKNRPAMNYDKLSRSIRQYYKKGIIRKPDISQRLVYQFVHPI
# In short: as §1
# ETV7 = target: T10, ETV7 (Homo sapiens, UniProt Q9Y603 1-341); details: protein: recombinant; tags: N-terminal GST; dsDNA, one strand shown
# T10 sequence: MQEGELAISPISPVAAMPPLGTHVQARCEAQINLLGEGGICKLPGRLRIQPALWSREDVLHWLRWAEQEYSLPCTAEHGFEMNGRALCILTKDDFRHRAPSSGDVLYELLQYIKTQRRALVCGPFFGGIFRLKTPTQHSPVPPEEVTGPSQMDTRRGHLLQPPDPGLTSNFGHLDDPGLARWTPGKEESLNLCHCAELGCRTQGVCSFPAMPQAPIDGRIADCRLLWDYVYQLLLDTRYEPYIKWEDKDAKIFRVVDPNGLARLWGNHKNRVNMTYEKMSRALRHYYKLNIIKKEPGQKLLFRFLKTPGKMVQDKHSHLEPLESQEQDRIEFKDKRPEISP
# In short: as §1
# ELF5 = target: T11, ELF5 (Homo sapiens, UniProt Q9UKW6-2 1-255); details: protein: recombinant; tags: N-terminal GST; dsDNA, one strand shown
# T11 sequence: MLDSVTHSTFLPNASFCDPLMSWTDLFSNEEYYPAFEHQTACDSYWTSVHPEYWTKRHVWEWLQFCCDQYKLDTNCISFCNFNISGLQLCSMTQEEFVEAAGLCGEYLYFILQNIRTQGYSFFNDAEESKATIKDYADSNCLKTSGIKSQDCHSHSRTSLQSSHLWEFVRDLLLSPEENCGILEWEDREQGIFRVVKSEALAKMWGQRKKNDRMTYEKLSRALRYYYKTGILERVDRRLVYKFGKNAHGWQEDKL
# In short: as §1
# ETV3 = target: T12, ETV3 (Homo sapiens, UniProt P41162-2 1-143); details: protein: recombinant; tags: N-terminal GST; dsDNA, one strand shown
# T12 sequence: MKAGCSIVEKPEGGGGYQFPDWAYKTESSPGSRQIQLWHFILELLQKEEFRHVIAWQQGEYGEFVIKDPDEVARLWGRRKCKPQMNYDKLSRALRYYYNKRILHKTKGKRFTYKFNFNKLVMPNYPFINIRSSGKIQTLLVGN
# In short: as §1
# ETV6 = ETV6 (Homo sapiens, UniProt P41212 1-452); details: protein: recombinant; tags: N-terminal GST; dsDNA, one strand shown
# In short: as §1
# Sequence of ELF4 (Q99607 whole entry): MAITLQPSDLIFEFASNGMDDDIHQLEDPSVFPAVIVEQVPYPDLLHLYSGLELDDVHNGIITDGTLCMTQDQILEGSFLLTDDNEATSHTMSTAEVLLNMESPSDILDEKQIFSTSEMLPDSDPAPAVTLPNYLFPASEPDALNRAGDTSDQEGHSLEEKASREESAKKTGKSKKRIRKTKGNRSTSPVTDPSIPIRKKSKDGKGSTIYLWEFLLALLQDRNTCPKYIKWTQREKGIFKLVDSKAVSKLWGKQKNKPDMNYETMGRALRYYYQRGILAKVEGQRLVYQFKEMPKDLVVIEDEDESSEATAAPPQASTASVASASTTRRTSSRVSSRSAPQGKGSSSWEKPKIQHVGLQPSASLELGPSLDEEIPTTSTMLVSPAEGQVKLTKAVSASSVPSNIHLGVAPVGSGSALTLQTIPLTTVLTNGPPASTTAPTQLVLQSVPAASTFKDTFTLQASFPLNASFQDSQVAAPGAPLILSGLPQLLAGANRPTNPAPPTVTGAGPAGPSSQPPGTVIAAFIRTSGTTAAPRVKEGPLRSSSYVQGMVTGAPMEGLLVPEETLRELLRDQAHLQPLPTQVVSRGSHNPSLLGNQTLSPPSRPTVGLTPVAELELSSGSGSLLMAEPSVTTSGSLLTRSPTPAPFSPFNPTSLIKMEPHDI
# Sequence of ETV5 (P41161 whole entry): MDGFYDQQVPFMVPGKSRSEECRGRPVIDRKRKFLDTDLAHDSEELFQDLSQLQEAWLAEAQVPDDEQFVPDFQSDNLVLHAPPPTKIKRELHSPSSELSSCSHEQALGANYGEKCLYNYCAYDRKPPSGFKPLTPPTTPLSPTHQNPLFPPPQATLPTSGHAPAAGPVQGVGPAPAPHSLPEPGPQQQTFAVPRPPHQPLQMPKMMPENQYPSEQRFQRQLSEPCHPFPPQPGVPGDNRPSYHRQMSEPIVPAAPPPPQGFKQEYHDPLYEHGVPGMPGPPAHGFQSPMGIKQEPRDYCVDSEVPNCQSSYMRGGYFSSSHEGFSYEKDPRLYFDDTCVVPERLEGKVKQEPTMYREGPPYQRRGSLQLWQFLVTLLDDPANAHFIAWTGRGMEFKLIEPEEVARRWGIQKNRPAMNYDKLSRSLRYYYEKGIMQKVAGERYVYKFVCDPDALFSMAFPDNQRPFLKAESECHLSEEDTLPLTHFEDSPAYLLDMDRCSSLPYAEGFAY
# Sequence of CRX (O43186 whole entry): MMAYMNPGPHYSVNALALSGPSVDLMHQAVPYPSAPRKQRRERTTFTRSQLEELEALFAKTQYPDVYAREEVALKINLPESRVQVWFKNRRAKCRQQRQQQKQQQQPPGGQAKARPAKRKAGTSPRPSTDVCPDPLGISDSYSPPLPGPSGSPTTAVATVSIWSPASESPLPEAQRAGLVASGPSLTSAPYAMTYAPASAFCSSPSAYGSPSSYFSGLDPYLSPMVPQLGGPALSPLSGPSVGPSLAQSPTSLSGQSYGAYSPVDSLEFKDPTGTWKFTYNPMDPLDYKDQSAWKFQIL
# Sequence of ETV6 (P41212 whole entry): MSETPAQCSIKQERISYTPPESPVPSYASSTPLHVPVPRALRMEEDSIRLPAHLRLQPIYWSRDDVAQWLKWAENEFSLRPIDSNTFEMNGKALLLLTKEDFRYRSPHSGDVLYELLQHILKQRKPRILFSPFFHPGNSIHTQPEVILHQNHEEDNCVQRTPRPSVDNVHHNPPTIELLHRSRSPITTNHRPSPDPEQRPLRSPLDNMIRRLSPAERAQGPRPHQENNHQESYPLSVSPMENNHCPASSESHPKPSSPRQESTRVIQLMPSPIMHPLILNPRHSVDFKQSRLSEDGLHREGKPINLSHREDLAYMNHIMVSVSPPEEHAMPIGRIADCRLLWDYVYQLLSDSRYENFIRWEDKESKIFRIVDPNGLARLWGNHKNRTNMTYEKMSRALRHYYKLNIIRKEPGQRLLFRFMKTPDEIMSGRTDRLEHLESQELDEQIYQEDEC
# Sequence of HSF1 (Q00613 whole entry): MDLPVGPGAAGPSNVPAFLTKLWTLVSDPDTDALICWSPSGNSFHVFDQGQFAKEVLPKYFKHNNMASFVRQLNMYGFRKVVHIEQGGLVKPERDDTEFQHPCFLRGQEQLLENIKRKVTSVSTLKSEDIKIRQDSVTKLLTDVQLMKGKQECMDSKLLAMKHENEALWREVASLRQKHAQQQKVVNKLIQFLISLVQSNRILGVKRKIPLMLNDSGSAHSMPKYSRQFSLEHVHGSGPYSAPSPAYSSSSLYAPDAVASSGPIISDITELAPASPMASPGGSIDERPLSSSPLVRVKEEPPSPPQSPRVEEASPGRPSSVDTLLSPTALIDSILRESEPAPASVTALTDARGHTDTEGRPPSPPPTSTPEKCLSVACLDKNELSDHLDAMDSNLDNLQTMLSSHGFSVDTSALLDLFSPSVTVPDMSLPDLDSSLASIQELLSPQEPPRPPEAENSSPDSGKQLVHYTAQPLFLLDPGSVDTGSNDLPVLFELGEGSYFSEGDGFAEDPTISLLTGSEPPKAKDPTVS
# Sequence of ETV1 (P50549 whole entry): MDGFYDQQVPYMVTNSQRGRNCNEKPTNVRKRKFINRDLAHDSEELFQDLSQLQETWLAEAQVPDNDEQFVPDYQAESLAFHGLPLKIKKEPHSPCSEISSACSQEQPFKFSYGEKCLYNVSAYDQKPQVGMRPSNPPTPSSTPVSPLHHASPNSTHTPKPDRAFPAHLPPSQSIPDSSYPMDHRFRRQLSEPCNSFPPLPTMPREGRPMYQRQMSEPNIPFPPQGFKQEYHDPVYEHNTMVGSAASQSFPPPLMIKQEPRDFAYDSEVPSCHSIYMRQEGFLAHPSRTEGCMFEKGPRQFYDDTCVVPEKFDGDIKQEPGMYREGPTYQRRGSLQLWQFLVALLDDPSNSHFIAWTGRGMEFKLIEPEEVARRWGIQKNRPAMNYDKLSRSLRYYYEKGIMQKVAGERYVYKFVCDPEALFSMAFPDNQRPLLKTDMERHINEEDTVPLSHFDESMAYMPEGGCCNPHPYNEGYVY
sequence,measurement,setting,value
AAATTG,binding signal,FEV,"1.22 fold enrichment (6-mer frequency, TF over GST control)"
same,binding signal,ETV5,"1.26 fold enrichment (6-mer frequency, TF over GST control)"
same,binding signal,HSF1,"1.16 fold enrichment (6-mer frequency, TF over GST control)"
same,binding signal,SPIC,"1.16 fold enrichment (6-mer frequency, TF over GST control)"
same,binding signal,ELF4,"1.27 fold enrichment (6-mer frequency, TF over GST control)"
same,binding signal,ELK4,"1.2 fold enrichment (6-mer frequency, TF over GST control)"
same,binding signal,ETV2,"1.21 fold enrichment (6-mer frequency, TF over GST control)"
same,binding signal,ELF3,"1.33 fold enrichment (6-mer frequency, TF over GST control)"
same,binding signal,CRX,"1.05 fold enrichment (6-mer frequency, TF over GST control)"
same,binding signal,ETV1,"1.21 fold enrichment (6-mer frequency, TF over GST control)"
same,binding signal,ERF,"1.3 fold enrichment (6-mer frequency, TF over GST control)"
same,binding signal,ETV3L,"1.29 fold enrichment (6-mer frequency, TF over GST control)"
same,binding signal,ETS2,"1.22 fold enrichment (6-mer frequency, TF over GST control)"
same,binding signal,SPDEF,"1.19 fold enrichment (6-mer frequency, TF over GST control)"
same,binding signal,ETV7,"1.25 fold enrichment (6-mer frequency, TF over GST control)"
same,binding signal,ELF5,"1.22 fold enrichment (6-mer frequency, TF over GST control)"
same,binding signal,ETV3,"1.28 fold enrichment (6-mer frequency, TF over GST control)"
same,binding signal,ETV6,"1.34 fold enrichment (6-mer frequency, TF over GST control)"
